Results from the supplement of paper PMC10849652.
Of roughly 8,800 targets only a part is listed; those with a hit were picked by preference. About 0.5% of all pairs of compound and target were hits. Unmarked numbers belong to inactive results.

Each target was assayed with C1=CC=C(C=C1)[C@H](COC2=CC3=C(C=C2)NC(=O)N3)NC(=O)C4=CC=CN(C4=O)CC5=CC(=C(C=C5)F)F (assay: log2 fold change, soluble protein after heating vs DMSO (PISA); higher = thermal stabilisation; K562 lysate, 10 uM; active = over 0.2 and 3.5 SD of the protein, either way, in both replicates (recomputed)).
How it was run: (§1)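 Log-two fold change in thermal stability relative to solvent controls is reported from duplicates. For each sample, crude K562 extract from dounce-homogenised pellets in PBS pH 7.4 with 1 mM MgCl2, at 1 mg/mL protein, was treated with 10 μM compound for 30 min. Aliquots heated for 3 min across 48°C-58°C were pooled, brought to 0.5% NP-40 at 4°C and cleared at 21,000xg for 90 min. The supernatant was quantified by TMTpro 16plex LC-MS/MS with channel sums equalised.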

UniProt Q8WXB1, sequence (Q8WXB1 whole entry, looked up): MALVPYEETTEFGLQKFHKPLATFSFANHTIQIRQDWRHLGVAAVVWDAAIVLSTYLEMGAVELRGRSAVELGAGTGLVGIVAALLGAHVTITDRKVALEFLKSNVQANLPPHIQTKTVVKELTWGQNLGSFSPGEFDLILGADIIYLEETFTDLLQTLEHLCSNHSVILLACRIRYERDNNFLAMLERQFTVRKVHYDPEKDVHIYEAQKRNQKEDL
UniProt Q9NWR8, sequence (Q9NWR8 whole entry, looked up): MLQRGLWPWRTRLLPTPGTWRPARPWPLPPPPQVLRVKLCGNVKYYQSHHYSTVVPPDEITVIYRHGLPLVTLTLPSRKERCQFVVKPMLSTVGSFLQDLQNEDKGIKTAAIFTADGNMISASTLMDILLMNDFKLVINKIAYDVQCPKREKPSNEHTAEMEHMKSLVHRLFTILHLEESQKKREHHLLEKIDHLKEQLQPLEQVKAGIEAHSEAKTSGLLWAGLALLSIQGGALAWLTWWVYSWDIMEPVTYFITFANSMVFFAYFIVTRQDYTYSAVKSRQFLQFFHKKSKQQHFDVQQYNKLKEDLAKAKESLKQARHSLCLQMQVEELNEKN
UniProt Q00987, sequence (Q00987 whole entry, looked up): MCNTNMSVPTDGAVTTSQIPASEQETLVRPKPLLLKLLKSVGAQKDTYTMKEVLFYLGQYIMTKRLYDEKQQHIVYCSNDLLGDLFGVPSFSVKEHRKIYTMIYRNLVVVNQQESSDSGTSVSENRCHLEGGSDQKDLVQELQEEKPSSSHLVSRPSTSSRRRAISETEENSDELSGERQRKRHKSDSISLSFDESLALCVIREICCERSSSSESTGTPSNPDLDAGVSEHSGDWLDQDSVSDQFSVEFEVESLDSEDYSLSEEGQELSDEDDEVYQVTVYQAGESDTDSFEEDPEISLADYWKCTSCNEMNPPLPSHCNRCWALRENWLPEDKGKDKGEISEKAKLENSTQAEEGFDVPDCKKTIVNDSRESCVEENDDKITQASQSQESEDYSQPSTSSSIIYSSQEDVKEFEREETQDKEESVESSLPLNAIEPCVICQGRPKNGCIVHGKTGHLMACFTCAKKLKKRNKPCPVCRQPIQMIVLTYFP
UniProt Q16553, sequence (Q16553 whole entry, looked up): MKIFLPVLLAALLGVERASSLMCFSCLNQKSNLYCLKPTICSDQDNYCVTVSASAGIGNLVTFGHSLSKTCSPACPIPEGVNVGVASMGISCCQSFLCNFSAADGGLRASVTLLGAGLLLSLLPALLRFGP
UniProt Q5SRI9, sequence (Q5SRI9 whole entry, looked up): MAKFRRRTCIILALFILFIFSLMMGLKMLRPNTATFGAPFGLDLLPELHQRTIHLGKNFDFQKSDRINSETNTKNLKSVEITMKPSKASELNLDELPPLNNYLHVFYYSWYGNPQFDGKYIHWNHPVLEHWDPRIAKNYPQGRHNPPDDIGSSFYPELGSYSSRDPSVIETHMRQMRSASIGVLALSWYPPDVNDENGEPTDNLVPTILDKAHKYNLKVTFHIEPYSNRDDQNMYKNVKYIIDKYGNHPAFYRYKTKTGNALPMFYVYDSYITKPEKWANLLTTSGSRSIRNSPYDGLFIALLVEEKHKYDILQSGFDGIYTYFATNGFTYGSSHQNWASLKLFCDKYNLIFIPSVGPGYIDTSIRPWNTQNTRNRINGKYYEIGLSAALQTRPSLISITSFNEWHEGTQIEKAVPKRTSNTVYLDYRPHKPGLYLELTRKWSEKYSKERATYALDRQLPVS
UniProt P08473, sequence (P08473 whole entry, looked up): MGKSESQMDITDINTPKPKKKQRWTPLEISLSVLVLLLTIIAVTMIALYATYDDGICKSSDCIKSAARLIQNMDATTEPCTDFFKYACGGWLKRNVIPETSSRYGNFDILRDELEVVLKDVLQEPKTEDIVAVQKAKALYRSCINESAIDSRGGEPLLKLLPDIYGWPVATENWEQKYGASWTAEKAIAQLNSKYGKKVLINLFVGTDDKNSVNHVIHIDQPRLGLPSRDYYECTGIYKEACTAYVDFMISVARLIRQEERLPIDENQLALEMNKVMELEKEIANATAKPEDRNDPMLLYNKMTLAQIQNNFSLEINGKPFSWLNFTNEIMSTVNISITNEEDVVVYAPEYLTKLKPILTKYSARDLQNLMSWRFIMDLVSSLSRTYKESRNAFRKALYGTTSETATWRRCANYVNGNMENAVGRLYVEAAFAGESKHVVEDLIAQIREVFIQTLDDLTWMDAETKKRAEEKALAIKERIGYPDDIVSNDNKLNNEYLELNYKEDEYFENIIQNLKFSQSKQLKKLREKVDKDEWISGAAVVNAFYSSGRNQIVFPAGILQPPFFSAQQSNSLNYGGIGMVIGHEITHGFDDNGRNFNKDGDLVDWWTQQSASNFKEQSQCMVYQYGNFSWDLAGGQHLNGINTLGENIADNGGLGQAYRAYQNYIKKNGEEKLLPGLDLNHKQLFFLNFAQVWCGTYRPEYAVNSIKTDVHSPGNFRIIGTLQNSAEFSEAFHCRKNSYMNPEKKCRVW
UniProt O15243, sequence (O15243 whole entry, looked up): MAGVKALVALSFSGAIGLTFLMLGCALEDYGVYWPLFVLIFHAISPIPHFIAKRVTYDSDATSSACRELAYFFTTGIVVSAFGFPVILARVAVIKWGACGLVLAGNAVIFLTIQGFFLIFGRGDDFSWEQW
UniProt Q96T76, sequence (Q96T76 whole entry, looked up): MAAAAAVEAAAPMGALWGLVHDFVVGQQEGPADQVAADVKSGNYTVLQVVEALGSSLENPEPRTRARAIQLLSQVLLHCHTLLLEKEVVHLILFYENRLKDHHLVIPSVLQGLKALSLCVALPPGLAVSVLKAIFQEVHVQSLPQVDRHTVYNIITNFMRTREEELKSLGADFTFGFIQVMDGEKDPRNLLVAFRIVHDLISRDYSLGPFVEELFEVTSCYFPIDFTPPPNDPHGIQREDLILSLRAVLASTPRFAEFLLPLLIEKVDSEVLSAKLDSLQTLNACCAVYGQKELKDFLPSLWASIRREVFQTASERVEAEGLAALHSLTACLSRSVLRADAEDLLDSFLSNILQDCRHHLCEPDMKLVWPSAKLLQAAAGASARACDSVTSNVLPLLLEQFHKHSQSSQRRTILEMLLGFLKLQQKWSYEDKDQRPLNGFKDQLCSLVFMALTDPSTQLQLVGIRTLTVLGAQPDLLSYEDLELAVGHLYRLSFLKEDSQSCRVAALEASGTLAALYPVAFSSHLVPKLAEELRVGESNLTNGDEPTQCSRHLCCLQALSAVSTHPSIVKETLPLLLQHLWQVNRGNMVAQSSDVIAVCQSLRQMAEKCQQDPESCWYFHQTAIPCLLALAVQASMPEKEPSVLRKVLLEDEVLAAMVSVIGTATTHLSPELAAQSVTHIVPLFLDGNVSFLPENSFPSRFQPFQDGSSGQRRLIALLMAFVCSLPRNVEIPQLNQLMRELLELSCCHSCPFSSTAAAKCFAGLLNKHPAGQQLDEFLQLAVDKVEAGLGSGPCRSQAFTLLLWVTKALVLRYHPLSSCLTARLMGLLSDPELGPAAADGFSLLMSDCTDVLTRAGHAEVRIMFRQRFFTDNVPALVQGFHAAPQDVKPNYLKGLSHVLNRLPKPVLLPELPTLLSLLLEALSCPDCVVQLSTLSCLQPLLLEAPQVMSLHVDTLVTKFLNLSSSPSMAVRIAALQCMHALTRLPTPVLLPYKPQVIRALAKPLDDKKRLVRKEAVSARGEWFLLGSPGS
UniProt Q9Y2E5, sequence (Q9Y2E5 whole entry, looked up): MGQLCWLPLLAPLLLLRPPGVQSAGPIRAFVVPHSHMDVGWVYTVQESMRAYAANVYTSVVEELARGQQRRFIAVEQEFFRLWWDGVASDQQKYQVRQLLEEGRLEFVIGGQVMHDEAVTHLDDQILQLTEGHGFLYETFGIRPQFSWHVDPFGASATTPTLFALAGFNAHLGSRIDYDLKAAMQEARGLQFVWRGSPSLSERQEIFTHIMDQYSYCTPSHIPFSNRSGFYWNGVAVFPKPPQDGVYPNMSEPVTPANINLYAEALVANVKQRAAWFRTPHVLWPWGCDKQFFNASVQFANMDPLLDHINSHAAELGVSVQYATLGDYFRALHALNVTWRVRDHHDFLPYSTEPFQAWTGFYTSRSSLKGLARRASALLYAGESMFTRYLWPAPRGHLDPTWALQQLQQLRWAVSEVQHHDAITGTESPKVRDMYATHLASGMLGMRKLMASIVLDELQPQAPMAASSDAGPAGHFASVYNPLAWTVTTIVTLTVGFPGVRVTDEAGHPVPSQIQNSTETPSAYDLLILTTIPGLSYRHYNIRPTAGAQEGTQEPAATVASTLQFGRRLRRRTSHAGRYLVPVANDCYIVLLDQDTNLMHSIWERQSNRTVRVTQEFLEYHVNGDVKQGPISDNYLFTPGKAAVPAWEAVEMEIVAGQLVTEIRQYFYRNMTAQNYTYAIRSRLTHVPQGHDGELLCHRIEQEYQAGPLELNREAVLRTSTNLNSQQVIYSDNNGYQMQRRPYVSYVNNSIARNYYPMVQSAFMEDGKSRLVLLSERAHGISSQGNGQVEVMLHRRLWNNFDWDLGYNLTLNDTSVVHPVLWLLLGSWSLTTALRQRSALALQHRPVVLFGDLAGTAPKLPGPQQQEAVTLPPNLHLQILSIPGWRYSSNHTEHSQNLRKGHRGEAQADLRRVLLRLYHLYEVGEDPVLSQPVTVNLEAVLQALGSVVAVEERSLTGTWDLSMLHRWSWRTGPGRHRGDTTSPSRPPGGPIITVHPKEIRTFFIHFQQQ
UniProt A9UHW6, sequence (A9UHW6 whole entry, looked up): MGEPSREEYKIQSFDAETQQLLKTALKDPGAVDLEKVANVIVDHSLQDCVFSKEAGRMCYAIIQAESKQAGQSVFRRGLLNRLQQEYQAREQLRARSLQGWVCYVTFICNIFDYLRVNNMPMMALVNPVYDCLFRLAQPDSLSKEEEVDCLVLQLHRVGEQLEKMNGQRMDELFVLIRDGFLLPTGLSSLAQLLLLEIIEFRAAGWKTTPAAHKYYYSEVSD

Target | log2 fold change
MME (UniProt P08473) | -0.152
KIF21A (UniProt H0YI78) | 0.128
MRPL30 isoform 2 (UniProt Q8TCC3) | 0.086
LEPROT (UniProt O15243) | 0.049
MIF4GD isoform 3 (UniProt A9UHW6) | -0.046
MAN2B2 (UniProt Q9Y2E5) | 0.087
MDM2 isoform 11 (UniProt Q00987) | 0.109
LY6E (UniProt Q16553) | -0.031
MAP4K4 isoform 6 (UniProt O95819) | 0.076
MEGF8 (UniProt Q7Z7M0) | 0.023
MCUB (UniProt Q9NWR8) | 0.097
MED25 isoform 3 (UniProt Q71SY5) | -0.069
MRPL27 (UniProt Q9P0M9) | 0.002
MMS19 isoform 8 (UniProt Q96T76) | -0.024
METTL21A (UniProt Q8WXB1) | 0.048
MANEA (UniProt Q5SRI9) | 0.146

The targets below were run with CC1=C(SC2=C1C(=N[C@H](C3=NN=C(N32)C)CC(=O)N)C4=CC=C(C=C4)Cl)C in the same assay as above.
How it was run: as §1

Target | log2 fold change
MME (UniProt P08473) | 0.041
KIF21A (UniProt H0YI78) | 0.02
MRPL30 isoform 2 (UniProt Q8TCC3) | -0.056
LEPROT (UniProt O15243) | -0.009
MIF4GD isoform 3 (UniProt A9UHW6) | -0.033
MAN2B2 (UniProt Q9Y2E5) | 0.086
MDM2 isoform 11 (UniProt Q00987) | -0.092
LY6E (UniProt Q16553) | -0.046
MAP4K4 isoform 6 (UniProt O95819) | 0.063
MEGF8 (UniProt Q7Z7M0) | -0.022
MCUB (UniProt Q9NWR8) | -0.171
MED25 isoform 3 (UniProt Q71SY5) | 0.026
MRPL27 (UniProt Q9P0M9) | -0.046
MMS19 isoform 8 (UniProt Q96T76) | 0.001
METTL21A (UniProt Q8WXB1) | -0.069
MANEA (UniProt Q5SRI9) | -0.009
